Consider 61 compounds from PubChem BioAssay AID1654 (Sanford-Burnham Center for Chemical Genomics, 2009).

A word on the inhibition: it is the relative decrease from the control value, in per cent.

The target of the test is Dual specificity protein phosphatase 3 (Homo sapiens) (UniProt P51452). Nature of the test: inhibition of human DUSP3 activity – biochemical, absorbance, uHTS, primary screen (AID 1654).
Where [1] appears, read: recombinant VHR phosphatase, pNPP absorbance, at 13.3 µM, stronger effect = higher value.

The structures appear in SMILES notation. About 1,500 (0.52%) of roughly 290,000 compounds were called active. The sample holds actives, similar compounds and a random draw of the others, so the mix is not that of the screen. Cut-off read from the data, not from the text of the source: active = inhibition above about 50%; inactive = the rest.

Chain of Dual specificity protein phosphatase 3 (Homo sapiens) (P51452 whole entry, looked up): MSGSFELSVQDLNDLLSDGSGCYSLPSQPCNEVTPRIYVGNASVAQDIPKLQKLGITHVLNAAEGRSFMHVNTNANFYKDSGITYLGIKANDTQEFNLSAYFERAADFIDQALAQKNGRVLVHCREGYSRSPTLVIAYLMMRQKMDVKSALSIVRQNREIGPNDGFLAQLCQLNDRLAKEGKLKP

As for `CN1C2CCC1/C(=C\c1ccccc1Cl)C(=O)/C2=C\c1ccccc1Cl`, the inhibition under setting [1] was -0.2% (inactive).
As for `CCc1ccc(/C=C2\SC(N3CCOCC3)=NC2=O)cc1`, the inhibition under setting [1] is 19.9% (inactive).
For the compound `Cc1ccsc1/C=C1\SC(N2CCOCC2)=NC1=O`, the inhibition under setting [1] was 51% (active).
As for `Cc1ccc(N2CCN(C3=NC(=O)/C(=C\c4cccs4)S3)CC2)cc1`, the inhibition under setting [1] is -10.9% (inactive).
With `O=[N+]([O-])c1cc(C(F)(F)F)ccc1NCCc1ccncc1`, under setting [1], the inhibition is -7.6% (inactive).
Turning to `Cc1cc(C)n2nc(C(=O)NC(C)(C)C)nc2n1`, the inhibition under setting [1] is 38.4% (inactive).
Still for that read-out and setting: as for `Cc1cc(C)n2nc(SCC(N)=O)nc2n1`, the figure is 24.2% (inactive); as for `Cc1cc(C)n2nc(CNS(=O)(=O)c3c(F)c(F)c(F)c(F)c3F)nc2n1`, 51.3% (active); as for `CCOC(=O)c1c(C)[nH]c(C2=NNC(=NC(C)COC)SC2)c1C` (configuration not stated), 8.2% (inactive).
Take `Cc1ccc2oc(C(=O)N3CCN(C)C[C@@H]3C(C)C)c(C)c2c1`: the inhibition was 80.7% (inactive) (recombinant VHR phosphatase, pNPP absorbance; at 13.3 µM; stronger effect = higher value) and -20.8% (recombinant VHR phosphatase, pNPP absorbance; measured here: average of confirmation repeats; at 13.3 µM; stronger effect = higher value).
For `Cc1ccccc1OCC(=O)NNC(=O)c1cc(S(=O)(=O)N(C)C)ccc1N1CCCC1`, the inhibition under setting [1] is -23.3% (inactive).
Take `COCCNC(=O)c1snc2ccc(Cl)cc12`: under setting [1], the inhibition is 50% (active).
Regarding `COCCNC(=O)c1ccc2c(c1)ncn2-c1ccc(C)c(Cl)c1`, the inhibition under setting [1] was 5.8% (inactive).
Turning to `COCCNC(=O)c1ccc(S(=O)(=O)c2ccc(Cl)cc2)c(NC(C)=O)c1`, the inhibition under setting [1] is 13.8% (inactive).
Same read-out and setting: as for `Cc1ccc(C(=O)O/N=C(\N)c2ccccn2)cc1Cl`, the figure is 11.4% (inactive); as for `O=S(=O)(NCc1cccnc1)c1ccc(Cl)nc1`, 50.3% (active); as for `CC1CCN(S(=O)(=O)c2ccc(S(=O)(=O)NCc3cccnc3)cc2)CC1`, 40% (inactive).
Consider `O=S(=O)(NCc1cccnc1)c1ccc(Br)s1`, for which the inhibition under setting [1] is 35.9% (inactive).
Turning to `Cc1ccc(NC(=O)CN(C)C(=O)COC(=O)C(C)(C)Oc2ccc(Cl)cc2)cc1`, under setting [1], the inhibition is -4.4% (inactive).
The same measure, in the same setting: as for `CC(=O)OCCN(CCCn1c(-c2ccncc2)nc2ccccc21)c1nc(-c2ccc(C)cc2)cs1`, the figure is 9.5% (inactive); as for `COc1ccc(C(CCN(Cc2ccc(OC)c(OC)c2)C(=O)CCl)c2ccccc2)cc1` (configuration not stated), 0.4% (inactive).
On to `Cc1ccc2c(c1)C(c1ccccc1)N(C(=O)c1ccc(F)cc1)CC(=O)N2` (configuration not stated), for which, under setting [1], the inhibition was 23.9% (inactive).
Turning to `Cc1ccc(/C=N/NC(=O)CSc2ccccn2)o1`, under setting [1], the inhibition is -2.8% (inactive).
With `CCOc1ccccc1/C=N/NC(=O)CNC(=O)COc1ccccc1`, under setting [1], the inhibition is 26.2% (inactive).
Same read-out and setting: then `Cc1ccc(/C=N/NC(=O)CNC(=O)COc2ccccc2)o1`, with 52.9% (active); and `CCOc1ccc(C(C(=O)NCCOC)N(CCOC)C(=O)CCC(=O)Nc2ccccn2)cc1` (configuration not stated), with 36.3% (inactive); and `CCOc1ccc2[nH]c(C(=O)N/N=C/c3cccc(OC)c3OC)cc2c1`, with 26.8% (inactive).
On to `COC1=C(N2CCOCC2)C(=O)c2ccccc2C1=O`, for which, under setting [1], the inhibition is 57.3% (active).
With `Cc1cc(C)c(S(=O)(=O)N(C)CC(=O)NCC2CCCO2)c(C)c1` (configuration not stated), the inhibition under setting [1] was 20.6% (inactive).
For `Nc1nonc1-n1nnc(C(=O)N/N=C\c2ccncc2)c1CN1CCCCC1`, the inhibition under setting [1] was 13% (inactive).
The same measure, in the same setting: as for `Cc1ccccc1Nc1c([N+](=O)[O-])ccc2nonc12`, the figure is 17.2% (inactive).
The same measure, in the same setting: then `Cc1ccc(C(=O)N2CCCC2)c(F)c1F`, with 11.9% (inactive); and `Cc1cc(C)nc(NS(=O)(=O)c2ccc(N3C(=O)C4CCCCC4C3=O)cc2)n1` (configuration not stated), with 57.6% (active); and `CCN1CCN(C2CCCCC2NS(=O)(=O)c2ccc(Cl)cc2)CC1` (configuration not stated), with 11.4% (inactive).
Take `COc1cc(/C=C2\C(=N)N3N=C(CC(=O)N4CCOCC4)SC3=NC2=O)cc(OC)c1OC`: the inhibition under setting [1] is -15.7% (inactive).
As to `CN(C(=O)COC(=O)CNC(=O)C12CC3CC(CC(C3)C1)C2)c1ccccc1`, the inhibition under setting [1] is 14.5% (inactive).
With `CNC(=O)COC(=O)c1cc(-c2ccc(OC)cc2)nc2ccccc12`, under setting [1], the inhibition is 11% (inactive).
Take `O=C(Nc1cc(-c2nc3ncccc3o2)ccc1Cl)c1ccco1`: the inhibition under setting [1] was 24% (inactive).
Consider `C[C@H](NC(=O)C1CCN(S(=O)(=O)c2ccccc2)CC1)C(=O)NCc1ccccc1`, for which the inhibition under setting [1] was 52.3% (active).
As to `O=C(O)C(NS(=O)(=O)c1cccc2nsnc12)c1ccccc1` (configuration not stated), the inhibition under setting [1] was 13.3% (inactive).
Regarding `O=c1c2c(-c3ccccc3)ccnc2[nH]n1-c1ccccc1`, under setting [1], the inhibition is 55.5% (active).
Turning to `COc1ccc(CN(C)C(=O)c2cc(-c3ccc(C)cc3C)nc3ccccc23)c(OC)c1OC`, the inhibition under setting [1] is -8.1% (inactive).
Still for that read-out and setting: as for `COc1ccc(OC)c(C(O)c2nc3ccccc3n2C)c1` (configuration not stated), the figure is 57% (active).
In the case of `Cc1c(C(=O)O)nnn1-c1nonc1N`, under setting [1], the inhibition is 17.9% (inactive).
With `CCc1ccc(NC(=O)Cn2nnc(C(=O)NCc3ccc(OC)cc3)c2N)cc1`, the inhibition under setting [1] was -1.9% (inactive).
Same read-out and setting: as for `Cc1c(Cl)cccc1NC(=S)NCC(O)c1ccccc1` (configuration not stated), the figure is 2.3% (inactive); as for `CCOC(=O)C1CCN(C(=O)COc2cccc3ccccc23)CC1`, 1.1% (inactive).
Take `CCc1ccc(N2CC(C(=O)N3CCCCCC3)CC2=O)cc1` (configuration not stated): the inhibition under setting [1] is 30.7% (inactive).
As for `CC(C)c1ccc2c(c1)c(SC(C)(C)C)c(CC(C)(C)C(=O)O)n2Cc1ccc(Cl)cc1`, under setting [1], the inhibition was -1.6% (inactive).
As to `CC(=O)c1cccc(NC(=O)C2CCCN(S(=O)(=O)c3cccc4nonc34)C2)c1` (configuration not stated), under setting [1], the inhibition was 50.4% (active).
Take `NNC(=O)c1nnn(-c2nonc2N)c1CN1CCCC1`: the inhibition under setting [1] was 52.8% (active).
On the same count and under the same terms, then `CCOc1ccc(NC(=S)N2CCC(NC(=O)c3ccccc3)CC2)cc1`, with 20.4% (inactive); and `COc1ccc(NC(=O)Cn2c(-c3ccc(OC)cc3)cn(-c3ccc(C)cc3)c2=O)cc1`, with 6.2% (inactive).
Consider `Cc1ccc(NC(=S)N(CCN2CCCCC2)Cc2ccco2)cc1C`, for which, under setting [1], the inhibition is 5.9% (inactive).
In the case of `CCOCCCNCc1cc(Br)ccc1OCC`, the inhibition under setting [1] is 3% (inactive).
For `CS(=O)(=O)C1=NN2C(=N)/C(=C\c3ccc(OCCOc4ccccc4)cc3)C(=O)N=C2S1`, under setting [1], the inhibition is 26.8% (inactive).
Regarding `COC(=O)c1cc(C(=O)NC(C)C2CC3CCC2C3)cc([N+](=O)[O-])c1` (configuration not stated), under setting [1], the inhibition is -11.2% (inactive).
As for `CCCCNC(=O)C1CCCN(S(=O)(=O)c2ccc(S(=O)(=O)NCC(C)C)cc2)C1` (configuration not stated), the inhibition under setting [1] is 6.5% (inactive).
In the case of `Cc1cc(OC(=O)c2ccc(OC(C)C)cc2)c([N+](=O)[O-])c(=O)[nH]1`, the inhibition under setting [1] is -18% (inactive).
The same measure, in the same setting: then `CCc1ccc(N2CC(C(=O)Nc3ccc(S(=O)(=O)Nc4nccs4)cc3)CC2=O)cc1` (configuration not stated), with -2.6% (inactive).
Turning to `CCN(CC)CCCNC(=O)Cn1cnc2sc(C)c(S(=O)(=O)N3CCN(c4ncccn4)CC3)c2c1=O`, under setting [1], the inhibition was 7.7% (inactive).
